PubChem BioAssay
The source made the active and inactive calls. Cut-off read from the data, not from the text of the source: active = inhibition above about 30%; inactive = the rest. Square brackets hold non-standard residues; d marks the D form. Peptide text beside a SMILES is read from it. NMeY = CN[C@@H](Cc1ccc(O)cc1)C(=O)O; NMeF = CN[C@@H](Cc1ccccc1)C(=O)O; 2Abz = Nc1ccccc1C(=O)O

test system: transactivating tegument protein VP16 (Human herpesvirus 1), Gal4-VP16 luciferase reporter; experiment: repression of VP16-driven luciferase reporter – cell-based, luminescence, high throughput, counter-screen for SRC3 inhibitor project (AID 588794); conditions: mammalian cells, at 3.6 µM, active compounds read high

SMILES | inhibition
CSCc1cc(N(C)c2ccccc2)nc(-c2ccccn2)n1 | -1.49% (inactive)
N#Cc1c(NCc2ccccc2)ccnc1Cl | 15.9% (inactive)
CCOC(=O)c1c(-c2ccccc2)oc2ccc(O)c(CN3CCOCC3)c12 | 4.57% (inactive)
CCCCNC1C(CC)C(CCC)C(C#N)(C#N)C1(C#N)C#N (stereo not given) | 20% (inactive)
O=C(CCN1CCN(c2ccccc2)CC1)Nc1ccc(Cl)cc1 | 1.2% (inactive)
COc1ccc(OC)c(N/C=C/C(=O)c2ccccc2)c1 | 17.5% (inactive)
Cc1ccc(C(=O)OCC(=O)Nc2sccc2C(N)=O)cc1NC(=O)c1ccco1 | 11.5% (inactive)
Cc1ccccc1OCc1n(CC(=O)OC2CC(C)CCC2C(C)C)c2ccccc2[n+]1C (stereo not given) | 22.8% (inactive)
CCn1cc(C(=O)NCc2ccccn2)c(=O)c2cc(F)c(N3CCN(C)CC3)cc21 | 3.18% (inactive)
Cc1ccc(NC2=C/C(=N/S(=O)(=O)c3cccs3)c3ccccc3C2=O)cc1 | 82% (active)
CNC(=O)c1ccc(-c2sc3nc(N4CCOCC4)c4c(c3c2N)CC(C)(C)OC4)o1 | -22.1% (inactive)
CCc1cccc(CC)c1NC(=O)CSc1nc2ccc(N3C(=O)C4C(C3=O)[C@H]3C=C[C@@H]4C3)cc2s1 (stereo not given in full) | 10.2% (inactive)
COc1ccc(Cl)cc1NC(=O)CN(C)CC(=O)Nc1c(C)n(C)n(-c2ccccc2)c1=O | 4.85% (inactive)
O=C(NNC1=Nc2ccccc2SC1)c1ccc(Cl)cc1 | 5.18% (inactive)
CCC(C)(CC(=O)O)CC(=O)Nc1cc(C(F)(F)F)cc(C(F)(F)F)c1 (stereo not given) | -3.88% (inactive)
COc1ccc2c(c1)-c1c(ssc1=S)C(C)(C)N2S(=O)(=O)c1ccc(C)cc1 | 13.9% (inactive)
CCSc1nnc(NC(=O)C(CC)(C(F)(F)F)C(F)(F)F)s1 | 19.6% (inactive)
CC(C)c1ccc(NC(=O)C2CCCN(S(=O)(=O)c3cccnc3)C2)cc1 (stereo not given) | 4.41% (inactive)
Cc1ccc(/C=C/C(O)=C2/C(=O)N(C)C3(C)CC2c2ccccc2O3)cc1 (stereo not given) | 30.3% (active)
CC(C(=O)c1ccc(-c2ccccc2)cc1)[n+]1ccccc1 (stereo not given) | 19.5% (inactive)

SMILES | inhibition
Cc1cc(C)n(-c2ccc(C(=O)Nc3cccc(S(=O)(=O)N(C)C)c3)cc2)n1 | 18.6% (inactive)
CCOc1ccc(N2C(=O)C(CC(=O)Nc3ccccc3)N(Cc3ccccn3)C2=S)cc1 (stereo not given) | 12.2% (inactive)
O=C(COc1ccc(Cl)cc1)Nc1ccc(C(=O)NCc2cccnc2)cc1 | -24.6% (inactive)
CC(C)(CC(=O)O)CC(=O)Nc1ccc(Oc2ccc(C(C)(C)C)cc2)nc1 | 0.08% (inactive)
CCCCc1nc2ccccc2c(N)c1CCC (tested in a mixture with another compound) | 9.99% (inactive)
COc1ccc2c(O)c(-c3c(C)cc(C)cc3C)c(=O)[nH]c2c1 | -6.8% (inactive)
CCCn1c(N)c(C(=O)CSc2ncc(C(F)(F)F)cc2Cl)c(=O)[nH]c1=O | -5.96% (inactive)
CC(C)C[C@@H]1NC(=O)[C@H](Cc2ccccc2)N(C)C(=O)[C@H](C)NC(=O)c2ccccc2NC(=O)[C@H](Cc2ccc(O)cc2)N(C)C1=O (cyclo([2Abz]A[NMeF]L[NMeY])) | 17.5% (inactive)
CCN(CC)C(=O)c1[nH]cnc1C(=O)N[C@@H](CCCCNC(=O)OC(C)(C)C)C(=O)OC(C)(C)C | -3.67% (inactive)
O=C(N/N=C\c1cc(Br)ccc1O)c1ccc(S(=O)(=O)N2CCCCC2)cc1 | 74.8% (active)
C/C(=N\NC(N)=S)C1C2C3CC4C5CC(C42)C1C53 (stereo not given) | 30% (active)
Clc1ccc(-c2c[n+](Cc3ccc(Cl)cc3Cl)c3n2CCCCC3)cc1 | 10.8% (inactive)
Cc1ccc(-c2nc(CS(=O)CC(=O)NCCCN3CCN(Cc4ccccc4)CC3)c(C)o2)cc1 (stereo not given) | 8.49% (inactive)
Cc1ccccc1OCCNC(=O)c1ccccc1Sc1ccccc1C#N | 1.44% (inactive)
Cc1cc(C(C)(C)C)cc(C)c1Cn1c2[n+](c3ccc(C(F)(F)F)cc31)CCCCC2 | 21.3% (inactive)
NC(=O)c1sc2nc3c(c(-c4ccco4)c2c1N)CCCC3 | 32.4% (active)
C=CC[C@@H](CC(=O)NCCO)C(=O)NC[C@H](OC(=O)[C@@H](CC=C)Cc1ccc(F)cc1)c1ccccc1 | 2.08% (inactive)
O=[N+]([O-])c1ccc(N=Nc2c(Cl)cc(O)cc2Cl)cc1 | 66% (active)
Cc1cccc(NC(=O)c2cc(-c3cccnc3)nc3c(C)cccc23)n1 | 1.11% (inactive)
COCCNC(=O)c1cc(-c2ccccn2)nc2ccc(S(=O)(=O)N3CCC(C)CC3)cc12 | 0.64% (inactive)
